# High-throughput results: PubChem, several laboratories
# ALR inh: human ALR oxidase inhibition via reduced H2O2; actives 3.8% (n = 290,000); inhibition, % (no concentration beside the values); purified ALR, DTT oxidation, H2O2 HRP-luminol luminescence;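 active = mean replicate inhibition above about 79%, with every replicate also reaching it, limit read from the data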
# Target sequence (P55789 whole entry, looked up): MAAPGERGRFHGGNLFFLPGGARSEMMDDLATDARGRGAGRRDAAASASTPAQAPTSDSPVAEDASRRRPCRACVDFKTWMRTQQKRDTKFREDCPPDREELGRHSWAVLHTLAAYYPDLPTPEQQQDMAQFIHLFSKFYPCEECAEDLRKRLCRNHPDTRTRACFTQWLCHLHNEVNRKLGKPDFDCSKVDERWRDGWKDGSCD
# A3G deaminase: APOBEC3G (human) deaminase inhibition; AID 493012; recombinant A3G, ssDNA deamination FAM/TAMRA fluorescence; actives 0.28% (n = 330,000); Q9HC16; inhibition, % at 20 µM;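 active = inhibition of at least 40% at 20 µM, with no more than 30% in the related APOBEC3A deaminase screen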;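 also: plate controls were DMSO wells with A3G for no effect and wells lacking A3G enzyme for full effect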
# CendR NRP1 mod: NRP-1/CendR interaction modulation; actives 0.85% (n = 360,000); FAM-RPARPAR peptide binding to NRP-1, fluorescence polarization; inhibition, % at 25 µM;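 active = inhibition or corrected inhibition above about 18%, plus a signal ratio from 0.5 to 1.5, limit read from the data, passing the limit was not always enough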
# A3A deaminase: human APOBEC3A DNA deaminase inhibition. recombinant A3A, FAM/TAMRA ssDNA deamination fluorescence. inhibition, % at 20 µM. actives 0.41% (n = 330,000). AID 493011;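 active = at least 40% inhibition at 20 µM here, with at most 30% in a related deaminase screen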;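 also: plate controls were A3A with DMSO for no effect and wells lacking A3A enzyme for full effect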
# Target sequence (P31941 whole entry, looked up): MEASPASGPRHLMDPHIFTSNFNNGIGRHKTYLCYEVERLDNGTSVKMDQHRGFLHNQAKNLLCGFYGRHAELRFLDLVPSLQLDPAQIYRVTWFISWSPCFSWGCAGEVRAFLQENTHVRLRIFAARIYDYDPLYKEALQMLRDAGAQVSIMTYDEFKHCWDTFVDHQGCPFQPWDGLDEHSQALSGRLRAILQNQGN
# M18AAP inhibitor: PfM18AAP enzyme inhibition | actives 1.2% (n = 290,000) | recombinant PfM18AAP, H-Glu-NHMec fluorogenic cleavage | inhibition, % at 7.35 µM;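 active = inhibition above the campaign mean inhibition over all tested compounds plus 3 SD, cut at about 28% in these data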;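 also: 0% = plate median of test compound wells and 100% = 2 mM ZnCl2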
# CR mimetic SO: caloric restriction mimetics inhibiting age-related superoxide in yeast. S. cerevisiae aged cells, superoxide DHE fluorescence; active compounds read low. AID 2690. actives 0.18% (n = 330,000). superoxide response (% of plate mean), % at 10 µM;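 active = superoxide response under a set limit, about three screen SD below normal, cut at about 65% in these data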;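 also: yeast aged for seven days with compound at 30 °C before DHE staining; 100% = average MFI of all compound-treated wells on the plate with controls excluded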
# An asterisk follows results filed as active; ? = inconclusive; nt = not tested or not shown. Most compounds without a hit are left out; they make up all but 5.2% or so of the library.
SMILES,ALR inh,A3G deaminase,CendR NRP1 mod,A3A deaminase,M18AAP inhibitor,CR mimetic SO
CCN(CCNC(=O)CC1Oc2ccccc2NC1=O)c1ccccc1 (stereo not drawn),97*,-4,2,2,-1,107
COc1ccc(C(=O)NC2CC2)cc1OC1CCN(Cc2ccccc2)CC1,-3,-4,22*,-3,9,111
COc1cccc(NC(=O)CC(=O)c2ccc([N+](=O)[O-])cc2)c1,-6,10,15,5,-12,139
CN(C)c1ccc(/C=C/c2cc[n+](C)cc2)cc1,99*,11,-204,39,19,106
CC1=C(OC(=O)C(C)(C)C)C(C)(C)C(c2ccccc2)OC1=O (stereo not drawn),-1,-6,5,-1,-9,98
O=C(CN1CCN(c2ccc(O)cc2)CC1)NCC(=O)Nc1ccc(F)c(F)c1F,92*,13,10,-1,nt,86
O=C(COc1ccccc1)N1CCN=C1SCc1ccccc1,nt,-2,-2,-1,6,93
CC1CC1C(=O)OCC(=O)NCc1ccccc1Cl (stereo not drawn),-7,1,-2,3,4,95
COC(=O)c1ccc(CNC(=O)CCc2c[nH]c3ccccc23)cc1,3,-9,6,-4,4,94
COc1ccc(OC)c(Nc2nc(C3CC3)nc3c2nnn3Cc2ccccc2)c1,-5,3,21,0,-3,101
CC(C)(C)C(=O)Nc1ccc(-c2csnn2)cc1,-2,-1,-6,2,7,90
CCn1c(CN2CCN(C(=O)c3ccco3)CC2)nc2c1c(=O)n(C)c(=O)n2C,-17,0,3,4,-1,94
COCCN1CCn2c(nc3cc(NC(=O)NC4CCCCC4)ccc32)C1,-24,-1,-4,0,3,96
Cc1c(NC(C)C)c(=O)n(-c2ccccc2)n1C,97*,-2,3,0,nt,99
CN(C)c1cccc(C(=O)NNC(=S)NC2CCCC2)c1,99*,0,10,-1,3,112
CCN(CC)C(=O)CN1C(=O)/C(=C/c2ccccc2)SC1=S,-6,-6,20*,-4,-4,94
COC(=O)c1c(C)nsc1NC(=O)Oc1ccccc1,?,1,-9,2,0,82
COc1cccc(/C=N/NC(=O)C(C)Sc2ccccc2)c1 (stereo not drawn),-5,-4,-3,-1,-8,98
COc1ccc(Cl)cc1NC(=O)CNCC(c1ccccc1)N(C)C (stereo not drawn),2,-3,-2,4,5,69
CC(Sc1nnc2n1CCCCC2)C(=O)Nc1ccccc1[N+](=O)[O-] (stereo not drawn),nt,0,2,3,nt,120
COc1ccccc1Cn1c(=S)[nH]c2cc(C(=O)N3CCCC3)ccc2c1=O,0,-5,31*,-9,1,90
CC12CCC(=O)N1C(C(=O)NCCc1ccccc1)CS2 (stereo not drawn),-8,-9,25*,-5,-2,93
Cc1oc(-c2ccccc2)nc1CSc1nc2c(c(=O)[nH]1)CCC2,nt,-1,4,4,-7,102
CC(C)COP(=O)(c1ccc(N(C)C)cc1)C(O)c1ccc(N(C)C)cc1 (stereo not drawn),98*,-5,2,-4,-6,99
S=C(NCc1cccnc1)Nc1cc(Cl)cc(Cl)c1,-3,-11,13,-3,1,97
SMILES,ALR inh,A3G deaminase,CendR NRP1 mod,A3A deaminase,M18AAP inhibitor,CR mimetic SO
COc1ccc(NC(=O)CN2CCN(c3ccccc3)CC2)cc1,68,0,2,-3,-18,104
c1ccc2c(c1)nc1n2CCC1,nt,nt,4,nt,nt,nt
O=S(=O)(N/N=C1\CC(c2ccccc2)Oc2ccccc21)c1ccccc1 (stereo not drawn),96*,-6,-18,1,7,95
Nc1ccc(NC(=O)Nc2ccc(N)cc2)cc1,99*,nt,-9,nt,-1,90
C[C@@H]1CC=C[C@H]2[C@H]1C(=O)N(Cc1ccccc1)[C@H]2c1ccc(F)c(-c2ccc(N(C)C)cc2)c1,nt,-7,0,-2,nt,92
O=C(CC(SCc1ccco1)c1ccc(O)cc1)c1cccs1 (stereo not drawn),96*,2,-4,4,25,89
COc1cc(C(=O)NC(C(=O)Nc2cccc(C(C)=O)c2)C(C)C)cc(OC)c1OC (stereo not drawn),-2,-1,16,3,-2,107
COc1cc2c(cc1OC)CN(c1ccc([N+](=O)[O-])cc1C#N)CC2,87*,2,-1,-1,-5,106
COc1cccc(CNc2ccc(N3CCC(C)CC3)cc2)c1OC,98*,-3,-6,0,0,101
COc1ccc(-c2nc(CSCC(=O)NC3CCCC3)c(C)o2)cc1OC,99*,-8,-2,-6,1,91
COc1cccc(CN2CCNC(=O)C2CC(=O)NC2CCCCC2)c1OC (stereo not drawn),1,-4,4,-5,6,110
Cc1nc(C)c(-c2csc(Nc3ccc(O)cc3C)n2)s1,99*,-8,-1,-8,-4,97
COc1ccc2nc(NC(=O)CN3CCOCC3)sc2c1,-18,2,21*,3,-6,82
Cc1ccc(S(=O)(=O)N(CC2CO2)c2cc(Cl)ccc2Cl)cc1 (stereo not drawn),-6,-9,-9,-5,2,92
CCOc1ccc(-c2nc(N)ncc2-c2ccc(OC)cc2)c(O)c1,-1,-1,-12,4,5,92
Cn1c(SCC(=O)NCc2ccccc2)ncc(C(=O)Nc2ccccc2)c1=O,0,-3,-5,-2,nt,107
Fc1ccc(Br)cc1C1C=C(c2ccc(Br)s2)Nc2ncnn21 (stereo not drawn),88*,-16,131,-14,39*,123
CCOc1ccccc1Nc1nc(N)nc(CSc2nncn2C)n1,4,0,0,3,-14,81
CCc1ccc(NC(=O)c2ccc3nc(N)sc3c2)cc1,91*,-4,8,-1,1,85
O=C(O)C1C2C=CC3(CN(Cc4ccncc4)C(=O)C13)O2 (stereo not drawn),2,8,14,2,-5,97
CCOC(=O)CNc1ccc2c(c1)OCO2,-26,-6,34*,-6,23,102
